Compound activity: PubChem, National Center for Advancing Translational Sciences (NCATS)
Only some compounds are listed: those with a hit (about 17% of all), similar ones and a draw of the others.
DT40 TDP1 CPT – qHTS for Inhibitors of human tyrosyl-DNA phosphodiesterase 1 (TDP1): qHTS in cells in presence of CPT; chicken DT40 Tdp1-/-;hTDP1 cells + 20 nM CPT, ATP luminescence, 48 h; Potency, µM (titrated, usually from 46.2 µM), hits mostly inhibitors; 420,000 compounds, 12% hits; AID 686979, 2013; also: nearly all actives have a fitted effect of over 55% in size
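Chicken DT40 Tdp1-/- cells complemented with human TDP1, 400 cells/well, exposed to compounds plus 20 nM camptothecin for at least 48 h at 37 C; viability read as ATP content by CellTiter-Glo luminescence.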
TDP1 cell noCPT – qHTS for Inhibitors of human tyrosyl-DNA phosphodiesterase 1 (TDP1): qHTS in cells in absence of CPT; DT40 Tdp1-/- hTDP1 cells, no CPT, ATP luminescence, 48 h; Potency, µM (series often up to 46.2 µM), actives largely listed as inhibitors; 420,000 compounds, 15% hits; AID 686978, 2013; also: nearly all actives have a fitted effect of over 55% in size
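Camptothecin absent (DMSO only). Human TDP1-complemented DT40 knockout cells, 400 cells/well, 37 °C for minimum 48 hr; ATP measured via CellTiter-Glo, 30 min dark incubation, luminescence.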
HepG2 viability – qHTS for Inhibitors of TGF-b: Cytotox Counterscreen. HepG2 CAGA-GFP viability, ATP luminescence, 18 h. Potency, µM (highest dose often 46.1 µM), most hits filed as cytotoxic. 410,000 compounds, 0.76% hits. AID 588856, 2011
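HepG2 CAGA-GFP cells (1000/well, DMEM with 1% FBS) received compound, then TGF-beta at 500 pg/mL final, and were incubated 18 hours at 37 degrees C. Viability was read by CellTiter-Glo luminescence. Media-only wells were set as complete cell-killing and DMSO as no toxicity.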
HT1080 IDH1KD tx – qHTS for induction of synthetic lethality in tumor cells producing 2HG: qHTS for the HT-1080-IDH1KD cell line; HT-1080 IDH1 knockdown viability, ATP luminescence, 48 h; Potency, µM (titrated, usually from 46.1 µM), usual class: cytotoxic; 360,000 compounds, 2% hits
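IDH1KD HT-1080 cells, 750/well, RPMI + 5% FBS; compound pinned after 2 h settling; 48 h, 37 °C; CellTiter-Glo luminescence; % activity normalised to DMSO and no-cell wells; curves fitted, classed by r2 and efficacy.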
TGFb inhibitor – qHTS for Inhibitors of TGF-b. AID 588855, 2011. Potency, µM (highest dose often 46.1 µM), actives largely listed as inhibitors. 410,000 compounds, 1.2% hits. HepG2 CAGA-GFP TGF-b/SMAD3 reporter, GFP fluorescence, 18 h; TGF-beta stimulated, 500 pg/mL final; also: nearly all actives have a fitted effect of over 65% in size
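HEPG2 CAGA-GFP, 1000 cells/well; 2 h settle, 37 C; cpd via pin tool; TGF-b 500 pg/mL final; 18 h, 37 C; GFP imaging ex488/em500-530; %Activity normalised to -TGF-b and +DMSO controls; CRC fit, curve class.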
HT1080NT lethal – qHTS for induction of synthetic lethality in tumor cells producing 2HG: qHTS for the HT-1080-NT fibrosarcoma cell line. HT-1080-NT fibrosarcoma viability, CellTiter-Glo ATP luminescence, 48 h. Potency, µM (highest dose often 46.1 µM), usual class: cytotoxic. 360,000 compounds, 1.6% hits;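 also: NT is the 2HG producing partner of a matched IDH1 knockdown line; nearly all actives have a fitted effect of over 55% in size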
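A 48-hour cytotoxicity screen used HT-1080-NT cells plated 2 hours before compound delivery. ATP-based CellTiter-Glo luminescence measured viability, normalized to DMSO and no-cell controls.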
Numbers stand for hits; - = inactive; ? = inconclusive; . = no result given; ! = repeats disagree. Calls follow the shape of the dose curve; as a rule, active = well fitted curve in the direction sought with a large enough effect; inconclusive = small, poorly fitted or top-dose-only effect, or another doubt; inactive = no such curve, though single readings can be large; an effect the other way counts as inactive or inconclusive.

SMILES | DT40 TDP1 CPT | TDP1 cell noCPT | HepG2 viability | HT1080 IDH1KD tx | TGFb inhibitor | HT1080NT lethal
CC(=O)N1CCN(c2ccccc2NC(=O)COc2cc(C)ccc2C(C)C)CC1 | ? | ? | - | ? | - | ?
Cc1nn(C)c(Cl)c1NC(=O)OCc1ccc(F)cc1 | ? | 16µM | - | - | - | -
COc1ccc(OC)c(NC(=O)Cn2cc(C(=O)c3cccs3)c3ccccc32)c1 | ? | 18µM | - | . | - | .
CCOC(=O)C1=CN(Cc2cccc(F)c2)S(=O)(=O)NC1c1ccc(Br)cc1F (stereo not drawn) | 21µM | ? | - | ? | ? | ?
CC(C)S(=O)(=O)N1CCCC(c2cc(C(=O)NCc3ccccc3)no2)C1 (stereo not drawn) | - | - | - | - | - | -
CC(=O)c1cccc(NC(=O)CN2C(=O)NC(C)(c3ccc4c(c3)OCCCO4)C2=O)c1 (stereo not drawn) | ? | ? | - | - | - | -
O=C(c1cc2nc(-c3ccco3)cc(C(F)(F)F)n2n1)N1CCc2ccccc2C1 | ? | 23µM | - | - | - | -
CN(c1ccc(-c2csc(NC(=O)C3CC(=O)N(Cc4ccco4)C3)n2)cc1)S(C)(=O)=O (stereo not drawn) | ? | - | - | - | - | -
CC(=O)c1cccc(NC(=O)C2=CC(c3ccc4c(c3)OCO4)=NS(=O)(=O)N2C)c1 | ? | 16µM | - | - | - | -
C=CCn1c(O)c(N=NC(=S)Nc2ccccc2C)c2cc(S(=O)(=O)N3CCOCC3)ccc21 | 3.3µM | 0.73µM | - | ? | ? | ?
Cc1ccc(CN(C)C(=O)c2cc(COc3cccc(C(F)(F)F)c3)on2)o1 | ? | 18µM | - | - | ? | -
C=C1CCC2[C@](C)(CO[C@@H]3O[C@H](CO)[C@@H](O)[C@H](O)[C@H]3O)CCC[C@@]2(C)[C@@H]1CCC1=CCOC1=O (stereo partly drawn) | - | ? | - | - | - | -
CC(=O)OCC1OC(n2cc(F)c(=O)[nH]c2=O)C(OC(C)=O)C1OC(C)=O (stereo not drawn) | 8.2µM | 5.2µM | - | ? | ? | -
CCOC(=O)NNc1ccc2nonc2c1[N+](=O)[O-] | 6.51µM | 2.91µM | - | ? | ? | ?
Cc1ccc(S(=O)(=O)N2CCN(C(=O)COC(=O)/C=C/c3ccc(OC(F)F)cc3)CC2)cc1 | ? | 21µM | - | - | - | -
COc1ccc(N=C(c2ccccc2)c2c(C)[nH]n(-c3ccccc3)c2=O)c(OC)c1 | ? | 18µM | - | - | - | -
OC[C@@H]1CN(Cc2ccc3c(c2)OCO3)C[C@H](n2cnc3c(N4CCCC4)ncnc32)O1 | ? | ? | - | - | - | -
Cc1ccccc1Cn1c2ccccc2c2cnn(CC(=O)N3CCN(c4ccccc4)CC3)c(=O)c21 | ? | ? | - | - | ? | -
O=[N+]([O-])c1ccccc1C(=Nc1ccccc1)c1c(O)cc(O)cc1O | ? | 18µM | - | - | - | -
Clc1ccc(-n2cccc2CN2CCc3nnc(Cc4ccccc4)n3CC2)nc1 | - | - | . | . | . | .
COC(=O)c1cn(-c2nc3ccccc3s2)nn1 | ? | 16µM | . | - | . | -
Cc1ccc(Nc2nc(N)c([N+](=O)[O-])c(NCc3ccco3)n2)cc1C | 26µM | ? | - | ? | 16µM | -
COc1ccc(N(C)S(=O)(=O)c2cccc(C(=O)NC3CCC(C)CC3)c2)cc1 (stereo not drawn) | ? | 16µM | - | - | - | -
Cc1cc(NC(=O)CSc2c3c(nc4ccccc24)CCC3)no1 | ? | ? | - | ? | - | -
O=C(NCC1CCCO1)c1cn(Cc2ccccc2Cl)nc1-c1ccccc1 (stereo not drawn) | - | ? | - | - | - | -
SMILES | DT40 TDP1 CPT | TDP1 cell noCPT | HepG2 viability | HT1080 IDH1KD tx | TGFb inhibitor | HT1080NT lethal
CC(=O)OC[C@H]1O[C@@H](n2ccc(=O)[nH]c2=S)C(OC(C)=O)C1OC(C)=O (stereo partly drawn) | - | - | - | - | - | -
COc1ccccc1-c1nnc2sc(-c3cc4ccccc4o3)nn12 | 1.2µM | 1µM | - | 1.5µM | - | ?
Cc1nc(C(=O)N2CCCC(N3CCN(c4ccc(F)cc4)CC3)C2)cs1 (stereo not drawn) | 21µM | 15µM | - | - | - | -
COc1c(F)c(F)c(C(=O)Nc2c(C)cc(Br)cc2C)c(F)c1F | - | - | - | - | - | -
CCOc1ccc(CN2CCc3nc(Nc4ccc5c(c4)OCCO5)ncc3C2)cc1 | ? | ? | - | . | - | .
CN(C)/C=C1\C=Cc2ccccc21 | ? | 12.6µM | - | . | ? | .
O=C(c1cccc(F)c1)N1CCN(C(=O)c2cc3nc(-c4ccco4)cc(C(F)(F)F)n3n2)CC1 | - | 15µM | - | - | - | -
Fc1ccc(-n2cc(-c3ccccc3)[n+]3c2SCC3)cc1 | - | ? | - | ? | - | -
O=C(Nc1ccccc1N1CCN(c2ccccc2)CC1)c1ccccc1F | ? | 3.7µM | - | - | - | -
O=C(Nc1cccc(O)c1)C1CC(c2ccc(Cl)cc2)=NO1 (stereo not drawn) | - | - | - | - | - | -
COc1ccc(C(=O)NCC(c2ccc(N(C)C)cc2)N2CCc3ccccc32)cc1OC (stereo not drawn) | 5.17µM | 6.51µM | - | . | - | .
CCN(CC)S(=O)(=O)c1ccc(N2CCOCC2)c(NC(=O)c2cc3ccccc3o2)c1 | ? | ? | - | - | - | -
Cc1ccc(NC(=O)[C@H](CSCc2ccccc2)N2Cc3ccccc3C2=O)cc1 | - | ? | - | . | - | .
Clc1ccc2c(c1)Nc1ccccc1CC2 | ? | ? | - | - | - | -
COc1cc(NC(=O)COc2cc(C)cc3oc(=O)c(C)c(C)c23)cc(OC)c1OC | - | - | - | - | - | -
CCN(CC)CCC=C(c1cccs1)c1cccs1 | ? | 23µM | - | - | - | -
